High-throughput results: PubChem BioAssay, Broad Institute
Yp Topo-I inh: inhibitors of Yersinia pestis topoisomerase I | 0.064% of 360,000 active | activity, % at 10 µM | Y. pestis Topo-I cleavage product accumulation, plate reader; in the data active means activity above about 50%, passing the limit was not always enough
TcdB GH inh: TcdB glycohydrolase inhibition; P18177; TcdB glycohydrolase enzymatic assay, plate reader; inhibition, % at 9.99 µM; 0.24% of 350,000 active; in the data active means inhibition above about 10%
PrP UTR inh: suppresses PrP 5' UTR mRNA reporter expression. 0.35% of 340,000 active. inhibition, % (concentration not given with the values). cell-based PrP 5' UTR mRNA reporter, plate reader; in the data active means inhibition above about 52%; further: 0 = median of the neutral control wells
BioA inh-1: inhibitors of Mycobacterium tuberculosis BioA enzyme. purified M. tuberculosis BioA enzyme, plate reader. inhibition, % at 9.99 µM. 0.096% of 360,000 active; in the data active means inhibition above about 40%
BioA inh-2: Mtb BioA enzyme inhibition; max activity, %; 310 tested, under 10 active; shares compounds with BioA inh-1; purified BioA enzyme, plate reader, dose response;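 further: top concentration of the dilution series was 10 µM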
HepG2 tox 2: kills HepG2 cells | HepG2 cytotoxicity, plate reader | AID 651898 | shares compounds with BioA inh-1 | 310 tested, under 10 active | max activity, %
NIH3T3 tox 5: NIH3T3 viability loss; activity change, negative = cytotoxicity, % at 26 µM; NIH3T3 cytotoxicity, plate reader; 310 tested, under 10 active; shares compounds with BioA inh-1
Starred values were filed as active, the others as inactive; i = inactive; · = no result given; [ ] = another dose, or the depositor's remark. The list is not random: actives were taken first. Their share in the collection is about 0.53%. Unless noted, how the calls were made is not given here.

SMILES	Yp Topo-I inh	TcdB GH inh	PrP UTR inh	BioA inh-1	BioA inh-2	HepG2 tox 2	NIH3T3 tox 5
C[C@@H]1CN([C@@H](C)CO)C(=O)Cc2cc(NC(=O)Nc3cccc4ccccc34)ccc2O[C@H]1CN(C)C(=O)NC1CCCCC1	·	0	·	1	·	·	·
COc1ccc(NC(=O)N[C@H]2CC[C@@H](CCn3cc(-c4ccccc4)nn3)O[C@H]2CO)cc1	·	1	·	4	·	·	·
CC(=O)c1c(C)[nH]c(C(=O)Nc2cccnc2)c1C	1	·	-22	58*	-5	-11	3
O=C(c1cccc(F)c1)N1CC[C@@H]2[C@@H](CO)Nc3ccc(-c4cccc(F)c4)cc3[C@@H]21	·	·	·	98*	-11	i	-9
CCC(=O)Nc1ccc2c(c1)OC[C@@H](C)N(CCc1ccccc1)C[C@@H](C)[C@@H](OC)CN(C)C2=O	·	·	·	3	·	·	·
CN(C)C(=O)C[C@@H]1C[C@@H]2c3cc(NC(=O)c4cccnc4)ccc3O[C@@H]2[C@@H](CO)O1	·	0	·	48*	-8	i	-1
O=[N+]([O-])c1cnccc1-n1nnc2ccccc21	·	1	·	·	·	·	·
COCC(=O)N1C[C@@H](C)[C@H](OC)CN(C)C(=O)c2cc(NC(=O)NC(C)C)ccc2OC[C@H]1C	·	-1	·	-1	·	·	·
O=C(COc1ccc2ccc(=O)oc2c1)N1CCN(c2ccc(F)cc2)CC1	3	1	9	55*	-11	-12	-8
CO[C@@H]1CN(C)C(=O)c2cc(NS(=O)(=O)c3ccccc3)ccc2OC[C@H](C)NC[C@H]1C	·	1	·	-2	·	·	·
C[C@@H]1CCCCO[C@H](CN(C)S(=O)(=O)c2cn(C)cn2)[C@@H](C)CN([C@H](C)CO)C(=O)c2cc(NC(=O)C3CCCCC3)ccc2O1	·	-1	·	0	·	·	·
O=C(C[C@@H]1C=C[C@@H](NC(=O)CCN2CCCCC2)[C@H](CO)O1)NCc1ccc(Cl)c(Cl)c1	·	-1	·	0	·	·	·
O=C(C1CC1)N1CC[C@@H]2[C@H]1c1cc(Br)ccc1N[C@@H]2CO	·	·	·	88*	-3	i	-7
O=C(Cc1ccccc1)N1CC[C@@H]2[C@H]1c1cc(Br)ccc1N[C@@H]2CO	·	-1	·	86*	7	i	-8
COc1ccc(-c2n[nH]c3c2CN(C(=O)c2ccc(OC)c(OC)c2)CC3)cc1	15	1	-16	86*	-8	29	7
C/C=C/c1ccc2c(c1)O[C@@H](CN(C)C(=O)Nc1ccc(OC)cc1)[C@@H](C)CN([C@@H](C)CO)S2(=O)=O	·	2	·	41*	9	i	3
O=C(O)c1ccc(COc2ccccc2Cl)cc1	-3	·	-13	0	·	·	·
COc1ccccc1CNC(=O)CCCc1cn(C)c2ccccc12	7	-5	3	0	·	·	·
COc1ccc(NC(=O)N(C)C[C@H]2Oc3cc(C#CCN(C)C)ccc3S(=O)(=O)N([C@H](C)CO)C[C@H]2C)cc1	·	1	·	2	·	·	·
CC(=O)c1ccc(N2CCN(c3ncccn3)CC2)c([N+](=O)[O-])c1	3	2	-14	67*	-2	-9	-1
CCC(CO)[n+]1c(C)cc(/C=C2\Sc3ccccc3N2Cc2ccccc2)cc1C (configuration not stated)	16	22*	-2	53*	-6	14	-9
COc1cccc(NC(=O)N[C@H]2CC[C@H](CC(=O)Nc3ccc(-c4ccccc4)cc3)O[C@@H]2CO)c1	·	-1	·	5	·	·	·
C[C@@H]1CN([C@@H](C)CO)C(=O)c2cc(NC(=O)Cc3ccccc3)ccc2O[C@H]1CN(C)S(=O)(=O)c1cn(C)cn1	·	-1	·	0	·	·	·
C/C=C/c1ccc2c(c1)O[C@@H](CN(C)C(=O)Nc1ccccc1)[C@H](C)CN([C@H](C)CO)S2(=O)=O	·	1	·	42*	-5	i	4
CO[C@@H]1CN(C)C(=O)c2ccc(NC(=O)C3CC3)cc2OC[C@H](C)N(C(=O)Cc2ccccn2)C[C@@H]1C	·	-1	·	2	·	·	·
